Several values for one entry are separate records, joined by “and”; a condition that tells them apart may be missing. Equal values may be shown once. Results filed as inconclusive are left out. Where a call stands in place of a potency, no number is given. The source holds several records for some structures; these can differ, active in one and inactive in another. Activity calls are given as the source filed them. Unless noted, calls follow the shape of the dose curve; as a rule, active = well fitted curve in the direction sought with a large enough effect in the repeat runs; inconclusive = weak or mixed curves; inactive = no such curve, though single readings can be large; an effect the other way counts as inactive or inconclusive.
How the values were obtained:
[1] = qHTS assay to identify small molecule antagonists of the progesterone receptor (PR) signaling pathway - cell viability counter screen (AID 1346798); also: series mostly up to about 92 µM; nearly all actives have a fitted effect of over 50% in size
Method in brief: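 Viability was determined by ATP-based luminescence (CellTiter-Glo) in PR-UAS-bla HEK293T cells cultured in 2% charcoal-stripped serum and incubated 16 hr with compounds under R5020 stimulation.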

[2] = qHTS assay to identify small molecule agonists of the progesterone receptor (PR) signaling pathway - cell viability counter screen (AID 1346799; calls by dose curve; also: nearly all actives have a fitted effect of over 45% in size; also: potency is read from the fitted curve at half-maximal effect)
Method in brief: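 Viability was scored by ATP luminescence (CellTiter-Glo, 30 min, room temperature) in the same wells used for the reporter readout, after 16 hr compound exposure of PR-UAS-bla HEK293T cells.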

[3] = qHTS assay to identify small molecule antagonists of the TGF-beta/Smad signaling pathway - cell viability counter screen (AID 1346824); also: nearly all actives have a fitted effect of over 50% in size
Method in brief: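 SBE-bla HEK 293T cells, incubated overnight, then compound plus 0.25 ng/mL TGF-beta1 (stock added) for 5 hr at 37 C. Viability was read in the same wells by CellTiter-Glo luminescence after 30 min at room temperature.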

[4] = qHTS assay to identify small molecule agonists of the TGF-beta/Smad signaling pathway - cell viability counter screen (AID 1346829); also: top concentration of the series differs between compounds; nearly all actives have a fitted effect of over 45% in size
Method in brief: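 Here the cytotoxicity of library compounds is measured in SBE-bla HEK 293T cells treated for 5 hr, using CellTiter-Glo added to wells already read for the beta-lactamase reporter.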

[5] = qHTS assay to identify small molecule agonists of the TGF-beta/Smad signaling pathway (AID 1346859; active = well fitted activation curve with a large enough effect in the signal ratio in the repeat runs, not every such curve was filed as active; the % refers to the signal ratio; also: series mostly up to about 77 µM)
Method in brief: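 Dual-wavelength fluorescence (460/530 nm emission) quantified beta-lactamase expression under the Smad binding element in HEK 293T cells following 5 hr compound treatment at 37 C.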

[6] = biological target: Thyrotropin-releasing hormone receptor (Homo sapiens) (UniProt P34981); experiment: qHTS assay to identify small molecule antagonists of the thyrotropin-releasing hormone receptor (TRHR) signaling pathway (AID 1346877; active = well fitted inhibition curve with a large enough effect in the repeat runs, not every such curve was filed as active; also: series mostly up to about 51 µM)
Thyrotropin-releasing hormone receptor (Homo sapiens), sequence (P34981 whole entry, looked up): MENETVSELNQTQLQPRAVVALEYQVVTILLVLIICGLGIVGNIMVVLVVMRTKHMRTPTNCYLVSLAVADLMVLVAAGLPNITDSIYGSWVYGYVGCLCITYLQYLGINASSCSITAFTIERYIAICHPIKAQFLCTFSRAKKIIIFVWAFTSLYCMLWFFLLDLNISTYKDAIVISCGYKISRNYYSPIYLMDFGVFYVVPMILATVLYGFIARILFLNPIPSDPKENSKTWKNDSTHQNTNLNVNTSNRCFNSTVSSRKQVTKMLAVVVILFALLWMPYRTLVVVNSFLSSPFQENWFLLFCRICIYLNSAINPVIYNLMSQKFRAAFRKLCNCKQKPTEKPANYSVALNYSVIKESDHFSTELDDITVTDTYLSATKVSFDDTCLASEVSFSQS
Method in brief: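 Following an 18 h incubation at 37 °C and a 2 h calcium dye load, TRHR-HEK293 cells were exposed to compound (5 min, room temperature) and challenged with TRH, 1 nM final.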

[7] = biological target: Thyrotropin-releasing hormone receptor (Homo sapiens) (UniProt P34981); experiment: qHTS assay to identify small molecule agonists of the thyrotropin-releasing hormone receptor (TRHR) signaling pathway (AID 1346891; calls by dose curve;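 also: HEK293 cells expressing TRHR with calcium dye readout; series mostly up to about 58 µM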)
Method in brief: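 Kinetic fluorescence (3 min, 1 s intervals) reported intracellular calcium after compound transfer onto TRHR-Hek293 cells pre-loaded with dye for 2 h at 37 °C.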

[8] = Human pregnane X receptor (PXR) small molecule agonists, qHTS cell viability counter screen (AID 1346977); also: nearly all actives have a fitted effect of over 50% in size; also: potency is read from the fitted curve at half-maximal effect
Method in brief: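 HepG2 cells stably carrying the PXR-Luc reporter are cultured with 5% charcoal-stripped FBS and treated with compounds for 24hr. CellTiter-Fluor is added at 23hr and fluorescence is read after 1hr.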

[9] = Caspase-3/7 induction in HepG2 cells by small molecules, qHTS assay (AID 1346978); also: nearly all actives have a fitted effect of over 15% in size
Method in brief: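 Wild-type HepG2 cells, 2,000/well, settled 5 hr at 37 C and 5% CO2, then compound-treated for 17 hr; caspase-3/7 activity read by luminescent Caspase-Glo 3/7 after 30 min at room temperature.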

[10] = Caspase-3/7 induction in CHO-K1 cells by small molecules, qHTS cell viability counter screen (AID 1346979); also: nearly all actives have a fitted effect of over 35% in size; also: potency is read from the fitted curve at half-maximal effect
Method in brief: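 Seeding: 1,500 CHO-K1 cells/well. Rest: 5hr, 37C. Treatment: compounds in DMSO, 16hr. Read: CellTiter-Fluor, 1hr, fluorescence.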

[11] = Caspase-3/7 induction in CHO-K1 cells by small molecules, qHTS assay (AID 1346980); also: nearly all actives have a fitted effect of over 15% in size
Method in brief: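 Wild-type CHO-K1 cells exposed to compounds for 17hr at 37 C, 5% CO2. Caspase-3/7 activity then measured by Caspase-Glo 3/7 luminescence after 30min at room temperature.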

[12] = biological target: Acetylcholinesterase (Homo sapiens) (UniProt P22303); experiment: Acetylcholinesterase (AChE) small molecule antagonists: colormetric cell-based qHTS assay (AID 1347395; calls by dose curve; also: nearly all actives have a fitted effect of over 30% in size)
Acetylcholinesterase (Homo sapiens), sequence (P22303 whole entry, looked up): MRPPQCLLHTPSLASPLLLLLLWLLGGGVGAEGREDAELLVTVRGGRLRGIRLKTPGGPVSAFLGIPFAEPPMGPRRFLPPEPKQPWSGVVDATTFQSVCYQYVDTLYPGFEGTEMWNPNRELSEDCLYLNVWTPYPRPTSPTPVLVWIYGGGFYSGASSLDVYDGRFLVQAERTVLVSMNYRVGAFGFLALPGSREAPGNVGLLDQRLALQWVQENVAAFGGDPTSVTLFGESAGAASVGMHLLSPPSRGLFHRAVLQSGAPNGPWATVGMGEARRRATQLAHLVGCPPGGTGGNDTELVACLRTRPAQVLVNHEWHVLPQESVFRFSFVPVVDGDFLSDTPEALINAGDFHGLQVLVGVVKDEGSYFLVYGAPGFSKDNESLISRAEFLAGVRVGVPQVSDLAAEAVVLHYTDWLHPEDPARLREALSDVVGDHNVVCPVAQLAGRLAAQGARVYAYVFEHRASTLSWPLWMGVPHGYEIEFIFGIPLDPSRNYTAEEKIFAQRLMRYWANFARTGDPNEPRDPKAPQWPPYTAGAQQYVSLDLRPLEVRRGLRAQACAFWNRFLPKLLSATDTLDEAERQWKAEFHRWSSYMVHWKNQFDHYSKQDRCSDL
Method in brief: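 Quantitative HTS in attached SH-SY5Y cells: 30 min compound exposure, then 90 min with acetylthiocholine and DTNB at 37 C; colour from thiocholine reports AChE activity.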

[13] = biological target: Acetylcholinesterase (Homo sapiens) (UniProt P22303); experiment: Acetylcholinesterase (AChE) small molecule antagonists: enzyme-based qHTS assay (AID 1347397; calls by dose curve; also: nearly all actives have a fitted effect of over 55% in size); conditions: Potency: AChE enzyme activity inhibition
Method in brief: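 Enzyme inhibition was scored from DTNB-detected thiocholine formed by recombinant human AChE acting on acetylthiocholine. The 30 min compound preincubation and 10 min substrate reaction were both run at room temperature, with DMSO as vehicle control.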

[14] = biological target: Acetylcholinesterase (Homo sapiens) (UniProt P22303); experiment: Acetylcholinesterase (AChE) small molecule antagonists: fluorescence cell-based qHTS assay (AID 1347398; calls by dose curve; also: nearly all actives have a fitted effect of over 50% in size); conditions: Potency: AChE activity
Method in brief: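 Endogenous acetylcholinesterase of SH-SY5Y neuroblastoma cells is measured in situ. After overnight attachment and 30 min compound exposure, cells receive acetylthiocholine and Thiolite Green; fluorescence is read after 40 min at room temperature.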

[15] = biological target: Acetylcholinesterase (Homo sapiens) (UniProt P22303); experiment: Acetylcholinesterase (AChE) small molecule antagonists: enzyme-based qHTS assay with human liver microsomes (AID 1347399; calls by dose curve; also: nearly all actives have a fitted effect of over 60% in size); conditions: Potency: qHTS inhibition
Method in brief: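 Recombinant human AChE (50 mU/mL in the enzyme mix) and human liver microsomes (0.25 mg/mL final) were preincubated with compound and NADPH (0.25 mg/mL final) for 30 min at 37 C. Acetylthiocholine/DTNB was then added; thiocholine was read colorimetrically after 10 min at room temperature.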

[16] = biological target: Cytochrome P450 2D6 (Homo sapiens) (UniProt P10635); experiment: Cytochrome P450 Family 2 Subfamily D Member 6 (CYP2D6) small molecule antagonists: luciferase reporter qHTS assay (AID 1671196)
Cytochrome P450 2D6 (Homo sapiens), sequence (P10635 whole entry, looked up): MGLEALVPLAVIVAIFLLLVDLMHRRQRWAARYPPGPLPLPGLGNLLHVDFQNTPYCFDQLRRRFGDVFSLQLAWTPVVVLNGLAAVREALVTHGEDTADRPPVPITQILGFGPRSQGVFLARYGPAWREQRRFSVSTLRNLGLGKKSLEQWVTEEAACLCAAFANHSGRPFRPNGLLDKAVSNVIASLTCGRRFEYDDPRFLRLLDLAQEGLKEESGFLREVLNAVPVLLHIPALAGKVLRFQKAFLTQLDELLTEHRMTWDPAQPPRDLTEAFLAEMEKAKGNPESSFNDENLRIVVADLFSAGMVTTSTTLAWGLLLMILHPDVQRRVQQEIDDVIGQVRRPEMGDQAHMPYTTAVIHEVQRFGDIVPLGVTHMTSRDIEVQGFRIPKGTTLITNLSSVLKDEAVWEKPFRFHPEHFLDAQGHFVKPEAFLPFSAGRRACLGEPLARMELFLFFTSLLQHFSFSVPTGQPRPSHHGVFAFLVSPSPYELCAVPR
Method in brief: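 Each well received CYP2D6 with its proluciferin substrate and chemical, sat 10 min, then got NADPH regeneration solution for 1 h at room temperature. Luminescence in RLU served as the activity measure.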

[17] = Caspase-3/7 induction in HepG2 cells by small molecules, qHTS cell viability counter screen (AID 1346981); also: series mostly up to about 92 µM; nearly all actives have a fitted effect of over 30% in size
Method in brief: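 Viability determined by CellTiter-Fluor fluorescence in HepG2 wells also used for the luminescent Caspase-Glo 3/7 read. Compounds were present for 16 hr at 37 C, 5% CO2 before reagent addition.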

[18] = biological target: Nuclear receptor subfamily 1 group I member 2 (Homo sapiens) (UniProt O75469); experiment: Human pregnane X receptor (PXR) small molecule agonists, qHTS assay (AID 1346982); also: nearly all actives have a fitted effect of over 35% in size; also: potency is read from the fitted curve at half-maximal effect
Nuclear receptor subfamily 1 group I member 2 (Homo sapiens), sequence (O75469 whole entry, looked up): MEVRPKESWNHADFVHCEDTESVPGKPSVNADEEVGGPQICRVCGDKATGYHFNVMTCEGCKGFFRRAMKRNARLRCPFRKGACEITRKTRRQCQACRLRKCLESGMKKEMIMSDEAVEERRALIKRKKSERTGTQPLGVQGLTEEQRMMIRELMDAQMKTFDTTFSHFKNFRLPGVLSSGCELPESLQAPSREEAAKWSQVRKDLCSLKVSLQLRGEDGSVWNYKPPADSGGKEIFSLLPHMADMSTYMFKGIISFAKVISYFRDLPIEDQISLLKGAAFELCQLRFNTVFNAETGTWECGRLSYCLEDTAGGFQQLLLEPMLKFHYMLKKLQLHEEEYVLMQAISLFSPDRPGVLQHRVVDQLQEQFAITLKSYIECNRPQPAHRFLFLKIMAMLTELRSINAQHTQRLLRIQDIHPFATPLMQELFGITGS
Method in brief: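 Compound-induced hPXR transactivation of a CYP3A4 luciferase reporter was scored in HepG2 PXR-Luc cells over 24 hr at 37 C, 5% CO2, by luminescence.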

Row | Structure (SMILES) | Potency [1] | Potency [2] | Potency [3] | outcome [4] | Potency [5] | outcome [6] | Potency [7] | Potency [8] | outcome [9] | Potency [10] | outcome [11] | Potency [12] | Potency [13] | Potency [14] | Potency [15] | Potency [16] | Potency [17] | Potency [18]
1 | CCC[CH2][Sn]([Cl])([Cl])[Cl] | inactive | inactive | inactive | inactive | inactive | inactive | inactive | inactive | inactive | inactive | inactive | inactive | inactive | inactive | inactive | inactive |  | 
2 | CC(=O)C=C(C)C | inactive | inactive | inactive | inactive | inactive | inactive | inactive | inactive | inactive | inactive | inactive | inactive | inactive | inactive | inactive | inactive | inactive | 
3 | CC(C)N1C(=O)c2ccccc2NS1(=O)=O | inactive | inactive | inactive | inactive | inactive |  |  | inactive | inactive | inactive | inactive | inactive |  | inactive | inactive | inactive | inactive | 
4 | Nc1ccc(Br)cc1 | inactive | 27.3 µM (active) and inactive | inactive | inactive | inactive | inactive | inactive | inactive | inactive | inactive | inactive | inactive | inactive | inactive | inactive |  |  | 
5 | O=c1ccc(=O)[nH][nH]1 | inactive | inactive | inactive | inactive | inactive |  |  | inactive | inactive | inactive | inactive | inactive | inactive | inactive | inactive | inactive | inactive | 
6 | COC(=O)NC(=S)Nc1ccccc1NC(=S)NC(=O)OC | inactive | inactive | inactive | inactive | inactive | inactive | inactive | inactive | inactive | inactive | inactive | inactive |  | inactive | inactive | inactive | inactive | 61.1 µM (active) and 48.6 µM (active)
7 | OCCN(CCO)CCO | inactive | inactive | inactive | inactive | inactive |  |  | inactive | inactive | inactive | inactive | inactive |  | inactive | inactive | inactive | inactive | inactive
8 | CC(C)NC(=O)N1CC(=O)N(c2cc(Cl)cc(Cl)c2)C1=O | inactive | inactive |  | inactive | inactive | inactive | inactive | 50.1 µM (active) and inactive | inactive | 19.3 µM (active) and inactive | inactive | inactive | inactive | inactive | inactive | inactive | inactive | 24.3 µM (active) and 54.5 µM (active)

— PubChem BioAssay (Tox21)
